Test results reported in PubChem BioAssay (EPA / NIEHS).
Some compounds were tested as several samples or in several runs, with calls that do not always agree. The source made the active and inactive calls. Rule for the calls: active = hit-call score of the fitted dose curve at least 0.9, where 1 is the maximum; inactive = score below 0.9.

Test: BSK_LPS_SRB: Viability Assessment in the BioMAP Diversity Plus: LPS Assay (AID 2283079);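 note: fitted in both directions against DMSO so loss or gain of signal counts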
Conditions: primary human HUVEC with PBMC
Protocol: BSK_LPS is a cell-based, multiplexed-readout assay that uses umbilical vein endothelium and peripheral blood mononuclear cells, a human vascular primary cell co-culture, with measurements taken at 24 hours after chemical dosing in a 96-well plate.BSK_LPS_SRB is an assay component measured in the BSK_LPS assay. It measures 0.1% sulforhodamine related to cell death using Sulforhodamine staining technology.Data from the assay component BSK_LPS_SRB was analyzed into 1 assay endpoint. This assay endpoint, BSK_LPS_SRB, was analyzed with bidirectional fitting relative to DMSO as the negative control and baseline of activity. Using a type of viability reporter, gain or loss-of-signal activity can be used to understand changes in the signaling. Furthermore, this assay endpoint can be referred to as a primary readout, because this assay has produced multiple assay endpoints where this one serves a signaling function. To generalize the intended target to other relatable targets, this assay endpoint is annotated to the cell morphology intended target family, where the subfamily is cell conformation.
The levels of cell surface (or secreted, indicated by the prefix "s") biomarker endpoints were measured by ELISA. Overt cytotoxicity to cells in confluent adherent cultures (all systems other than the BT system) was assessed by measuring total protein levels using sulforhodamine B (SRB) staining in parallel cultures at the time of biomarker measurements, indicated as SRB endpoints. For proliferation assays for adherent cell types, individual cell types are cultured at sub-confluence and relative cell numbers quantified by SRB staining at time points optimized for each system (48 h: 3C and CASM3C systems; 72 h: BT and HDF3CGF systems; 96 h: SAg system). SRB was performed by staining cells with 0.1% SRB after fixation with 10% TCA and reading wells at 560 nm.Viability and proliferation of PBMC (T cells) was quantified by Alamar Blue reduction for the SAg and BT systems. For PBMC viability (referred to as PBMC Cytotoxicity within the assay endpoint names), cells were plated (75,000/well in a 96-well plate) and then chemical samples added for 1 h before addition of activators, SEB and TSST-1 (20 ng/mL final concentration each). Cells were incubated for 90 h. Then, Alamar Blue (20 uL/well) (Invitrogen, Cat DAL1100) was added for 6 h, and the plates were read with a fluorescence microplate reader at 546/580 nm (excitation/emission). For PBMC proliferation, cells were plated and activated as above but incubated for only 16 h prior to addition of Alamar Blue. Plates were read after 6 h.

| Structure (SMILES) | outcome | AC50 |
| --- | --- | --- |
| CCCCC(CC)CO[N+](=O)[O-] (stereo not given) | inactive | – |
| COP(=S)(OC)Oc1c(Cl)cc(C)cc1Cl | – | 27.7 µM (active) |
| Oc1c(I)cc(I)cc1I | – | 20 µM (active) |
| CC(C)c1ccc(CO)cc1 | inactive | – |
| CCOP(=S)(OCC)Oc1nc(Cl)c(Cl)cc1Cl | inactive | – |
| Nc1ncc([N+](=O)[O-])s1 | inactive | – |
| CCOP(=S)(OCC)SCCS(=O)(=O)CC | inactive | – |
| O=C(O)C(F)(F)C(F)(F)C(F)(F)C(F)(F)C(F)(F)C(F)(F)C(F)(F)C(F)(F)C(F)(F)C(F)(F)F | inactive | 34.8 µM (active) |
| NC(=O)O | inactive | – |
| O=[N+]([O-])c1ccc(O)c([N+](=O)[O-])c1 | inactive | – |
| CCCCCCCCC(=O)NCc1ccc(O)c(OC)c1 | inactive | – |
| ClC1(Cl)C2(Cl)C3(Cl)C4(Cl)C(Cl)(Cl)C5(Cl)C3(Cl)C1(Cl)C5(Cl)C24Cl (stereo not given) | inactive | – |
| Cc1ccccc1N | inactive | – |
| O=C(O)C(Cl)(Cl)Cl | inactive | – |
| COP(=S)(OC)Oc1cc(Cl)c(Cl)cc1Cl | inactive | – |
| BrCCBr | inactive | – |
| CC(C)CCCCCCOC(=O)c1ccccc1C(=O)OCCCCCCC(C)C | inactive | – |
| Oc1cccc2cccnc12 | inactive | – |
| COC(=O)c1sccc1S(=O)(=O)NC(=O)Nc1nc(C)nc(OC)n1 | inactive | – |
| Nc1cccc2ccccc12 | inactive | – |

| Structure (SMILES) | outcome | AC50 |
| --- | --- | --- |
| COP(=S)(OC)Oc1ccc(Sc2ccc(OP(=S)(OC)OC)cc2)cc1 | – | 13.7 µM (active) |
| COP(=S)(OC)Oc1ccc(S(=O)(=O)N(C)C)cc1 | inactive | – |
| CCN1CCC2(CC1)COc1cc3c(cc12)N(C(=O)c1ccc(-c2ccc(-c4nnc(C)o4)cc2C)cc1)CC3 | – | 14.7 µM (active) |
| C=C(C)C(=O)[O][Sn]([CH2]CCC)([CH2]CCC)[CH2]CCC | – | 0.148 µM (active) |
| NC(=S)Nc1ccccc1 | inactive | – |
| O=c1[nH]c(=O)[nH]c(=O)[nH]1 | inactive | – |
| CC(=O)OC(c1ccccc1)C(Cl)(Cl)Cl (stereo not given) | inactive | – |
| COc1cc(OC)nc(NC(=O)NS(=O)(=O)c2ncccc2C(=O)N(C)C)n1 | inactive | – |
| O=C(O)CCC(F)(C(F)(F)F)C(F)(F)F | inactive | – |
| CCCCCCCCc1ccc(O)cc1 | – | 34.1 µM (active) |
| C=CC(=O)OCCCCCC(C)C | inactive | – |
| CC(=O)[O][Hg][c]1ccccc1 | – | 1.09 µM (active) |
| CCOC(=O)/C=C(C)/C=C/C[C@@H](C)CCCC(C)C | – | 38.7 µM (active) |
| CCNc1nc(NC(C)(C)C)nc(SC)n1 | inactive | – |
| C(=NC1CCCCC1)=NC1CCCCC1 | – | 32.8 µM (active) |
| ClC(Cl)=C(Cl)C(Cl)=C(Cl)Cl | – | 3.97 µM (active) |
| O=C1C2(Cl)C3(Cl)C4(Cl)C(Cl)(Cl)C5(Cl)C3(Cl)C1(Cl)C5(Cl)C24Cl (stereo not given) | – | 6.4 µM (active) |
| O=[N+]([O-])c1ccc2c3c(cccc13)CC2 | inactive | – |
| COc1cc(-c2ccc(N)c(OC)c2)ccc1N | inactive | – |
